From the supplement of paper PMC8007513 come the findings set out here.

Molecules are shown by their SMILES. Where a name gives a salt, the structure may show the parent alone. ± gives the standard error. Among all 1,300 compounds or so, about 75 (6%) showed an effect of 50% or more. The sample as a whole holds a higher share of strong results than the screen did.

The test system of this assay is Trichoderma virens ATCC 9645. The experiment in a line: growth yield (OD600) relative to untreated control; higher = less growth inhibition. Conditions: compound concentration: 100 uM. In a few lines: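 Trichoderma virens ATCC 9645 spores, from potato dextrose agar plates grown for 7 days, were brought to 15,000 spores ml^−1 in potato dextrose broth and dispensed as 100 μl aliquots into 96-well plates. Each aliquot received library compounds at 100 μM final, with or without a biocide at 200 ng ml^−1, before growth at 30 °C and OD600 readings on a BioTek EL800 at 40 h and 72 h. Growth is expressed relative to the control containing neither agent and represents means of duplicate screens.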

Take `CCOC(=O)[C@@](C)(N)Cc1ccc(O)c(O)c1` [Methyldopate hydrochloride]: the growth yield by setting is: (40 h) 104 ± 5.2%; (72 h) 97.85 ± 0.94%.
As to `CC(C)c1c(C(=O)Nc2ccccc2)c(-c2ccccc2)c(-c2ccc(F)cc2)n1CC[C@@H](O)C[C@@H](O)CC(=O)O` [Atorvastatin], the growth yield came out at 106% (40 h) and 85.1 ± 10% (72 h).
The matching figures for `O=C(O)CCNC(=O)c1ccc(/N=N/c2ccc(O)c(C(=O)O)c2)cc1` [Balsalazide Sodium]: 107 ± 1.4% and 101.9 ± 0.84%.
On to `OCCN1C[C@H](O)[C@@H](O)[C@H](O)[C@H]1CO` [Miglitol], for which the growth yield is, setting by setting: (40 h) 101 ± 3%; (72 h) 103 ± 3.1%.
The matching figures for `CN(C)CC/C=C1/c2ccccc2Sc2ccc(Cl)cc21` [Chlorprothixene hydrochloride]: 70.5 ± 6.3% and 90.8 ± 2.7%.
Taken in the same sequence, the figures for `O=C(NCC(O)CO)c1c(I)c(C(=O)NCC(O)CO)c(I)c(N(CCO)C(=O)CO)c1I` (configuration not stated) [Ioversol] were 101 ± 5.4% and 98.1 ± 2.8%.
Taken in the same sequence, the figures for `NS(=O)(=O)c1cc(C2(O)NC(=O)c3ccccc32)ccc1Cl` (configuration not stated) [Chlorthalidone] were 102 ± 3.6% and 105 ± 3.7%.
`CC(C)(C(=O)c1cccnc1)c1cccnc1` [Metyrapone]: the growth yield amounted to 91 ± 3% (40 h) and 88.4 ± 2.6% (72 h).
The matching figures for `CCC(=O)[C@@]1(C)[C@H](C)C[C@H]2[C@@H]3CCC4=CC(=O)C=C[C@]4(C)[C@H]3[C@@H](O)C[C@@]21C` [Rimexolone]: 112 ± 14% and 106 ± 8.3%.
The matching figures for `Cc1cc(C(C)(C)CC(C)(C)C)ccc1OCCOCC[N+](C)(C)Cc1ccccc1` [Methyl benzethonium chloride]: 1.43 ± 0.79% and 0.944 ± 0.52%.
Taken in the same sequence, the figures for `COc1cc([S+](C)[O-])ccc1-c1nc2cccnc2[nH]1` (configuration not stated) [Sulmazole] were 99.4 ± 2.2% and 98 ± 1.7%.
Molecule `CCOC(=O)C1=C(C)NC(C)=C(C(=O)OC)C1c1cccc([N+](=O)[O-])c1` (configuration not stated) [Nitrendipine] returned a growth yield (40 h) of 85.6 ± 1.1% and a growth yield (72 h) of 89.9 ± 3.7%.
Taken in the same sequence, the figures for `O=C(O)[C@H]1/C(=C/CO)O[C@@H]2CC(=O)N21` [Clavulanate potassium salt] were 95.5 ± 2.4% and 87.9 ± 3.4%.
The matching figures for `O=C(O)Cc1cc(I)c(Oc2ccc(O)c(I)c2)c(I)c1` [Tiratricol, 3,3',5-triiodothyroacetic acid]: 28.9 ± 16% and 46.6 ± 17%.
Taken in the same sequence, the figures for `Cc1c(N(C)CS(=O)(=O)O)c(=O)n(-c2ccccc2)n1C` [Dipyrone] were 91.7 ± 4.6% and 85.68 ± 0.73%.
For `C[C@@H](O)[C@H]1C(=O)N2C(C(=O)O)=C(SCCNC=N)C[C@H]12` [Imipenem], the growth yield reads like this: (40 h) 103 ± 2.2%; (72 h) 104 ± 2.2%.
